# The whole screen tested about 420,000 compounds, of which about 50,000 (12%) were called active. Inconclusive results (about 26%) are left out. The sample as a whole holds a higher share of actives than the screen did. Unmarked numbers belong to inactive results. The call rests on the fitted dose curve; in most records, active means well fitted inhibition curve with a large enough effect; inconclusive means small, poorly fitted or top-dose-only effect; inactive means flat fitted curve, though single readings scatter.
# Assay: qHTS for Inhibitors of human tyrosyl-DNA phosphodiesterase 1 (TDP1): qHTS in cells in presence of CPT; further: nearly all actives have a fitted effect of over 55% in size
# Conditions: chicken DT40 Tdp1-/-;hTDP1 cells + 20 nM CPT, ATP luminescence, 48 h; series mostly up to 46.2 µM; activity change, negative = growth inhibition: at the top concentration
# How it was run: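 Chicken DT40 Tdp1-/- cells stably complemented with human TDP1 were seeded at 400 cells/well in medium containing 20 nM camptothecin, exposed to pin-transferred compounds, and grown at 37 °C for at least 48 hr. Viability was read as ATP luminescence.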
# On the % scale 0 is the no-effect control and ±100 the full control effect; potency means the concentration at half of the fitted maximal effect.
SMILES,"activity change, negative = growth inhibition",Potency
CCNC(=O)C1(C)CCN(C(=O)c2ccccc2)C1 (configuration not stated),-20.3%,
C=CCC[C@@H](Cc1ccc(F)cc1)C(=O)O[C@H](CNC(=O)[C@H](CC=C)CC(=O)N(CCO)Cc1ccccc1)c1ccccc1,,18.4 µM (active)
CCOC(=O)CC1C(=O)NCCN1c1nc2c(C)cccn2c(=O)c1/C=C1\SC(=S)N(C(C)CC)C1=O (configuration not stated),,16.4 µM (active)
CCOc1ccc(NC(=O)[C@H](C)NC(=O)C2CC(=O)N(c3ccc(OC)cc3)C2)cc1 (some centres not stated),4.17%,
O=C(Cc1coc2ccc3ccccc3c12)NCc1cccs1,-27.8%,
N/C(=N\OC(=O)CCn1cccc(C(F)(F)F)c1=O)c1ccc(OC(F)(F)F)cc1,-10.4%,
CCc1ccc(C(CNc2nc(C(F)(F)F)nc3ccccc23)N(C)C)cc1 (configuration not stated),,16.4 µM (active)
CC1CC(C)(C)CC2(C1)NC(=O)N(CC(=O)Nc1nccs1)C2=O (configuration not stated),1.24%,
COCCN1Cc2cccc(C(=O)Nc3ccccc3OC)c2C1=O,-15%,
CN(C)c1ccc(/C=C/C=C/c2ccnc3ccccc23)cc1,,1.78 µM (active)
COc1ccc2oc(N)c(C=O)c(=O)c2c1,0.0059%,
COC(=O)[C@H]1[C@H]2C[C@H]3c4[nH]c5ccccc5c4CCN3C[C@@H]2CC[C@@H]1O,-1.82%,
COCCNC(=O)CCCn1c(=O)c2ccccc2n(Cc2cccc([N+](=O)[O-])c2)c1=O,4.94%,
C=CCOc1ccc(/C=C/C(=O)OCC(=O)NC(C)c2ccc(F)cc2)cc1 (configuration not stated),-27.8%,
CCCCn1nnnc1C1(C)CCC(=O)N1Cc1ccc(OC)c(OC)c1 (configuration not stated),-11.6%,
O=C1CC[C@@H]2CC3(C[C@@H]4CCN1[C@H]24)Nc1cc([N+](=O)[O-])ccc1NC3=NC1CCCCC1 (some centres not stated),2.6%,
Oc1ccc(CN2CCN(c3ncccn3)CC2)cc1,0.51%,
C[C@H]1CN([C@@H](C)CO)C(=O)CCCn2cc(nn2)CO[C@@H]1CN(C)C(=O)Nc1ccccc1,8.28%,
Cn1c(-c2ccco2)nc2cc3ccccc3cc21,,11.6 µM (active)
CC(=O)N[C@@H](C)C(=O)N1CCC(n2nccc2NC(=O)CCCc2ccccc2)CC1,7.97%,
CC(C)(C(=O)N1CCC1(C)C(=O)NS(=O)(=O)c1ccc(Br)cc1)c1ccccc1 (configuration not stated),-32.2%,
COC(=O)c1ccc(CSc2ccc(S(=O)(=O)N3CCCCC3)cn2)cc1,-1.22%,

SMILES,"activity change, negative = growth inhibition",Potency
COc1ccc(-c2noc(-c3ccc(N4CCN(c5ccccc5)CC4)c([N+](=O)[O-])c3)n2)cc1OC,,23.1 µM (active)
CN(CC(=O)Nc1ccc(C(N)=O)cc1)S(=O)(=O)c1ccc2c(c1)OCCO2,-20.2%,
COc1cc2ccccc2cc1C(=O)Nc1nc(C)c(C(C)=O)s1,3.46%,
CCc1ccc(NC(=O)COC(=O)c2cccs2)cc1,1.08%,
Cc1cc(F)ccc1NS(=O)(=O)c1ccc(-n2cccn2)cc1,,14.6 µM (active)
NS(=O)(=O)c1ccc(NC2=CC(c3ccc(F)cc3)N(c3ccc(S(N)(=O)=O)cc3)C2=O)cc1 (configuration not stated),-11.3%,
COc1cccc(-c2nc(S(=O)(=O)c3ccc(C)cc3)c(NCc3ccccc3)o2)c1,,16.4 µM (active)
COc1cc(OC)c(NC(=O)Cc2ccc(-n3c(C)nc4cccnc43)cc2)cc1Cl,,23.1 µM (active)
CC(C)c1ccc(NS(=O)(=O)c2ccc3[nH]cc(C(=O)NC4CCCC4)c(=O)c3c2)cc1,0.142%,
O=C(COc1ccc2c3c(c(=O)oc2c1)CCCC3)NCC(O)c1ccccc1 (configuration not stated),,20.6 µM (active)
Cc1nnc(NC(=O)c2ccc3nccnc3c2)s1,-17.6%,
COCCNC(=O)C(c1ccc(O)cc1)N(C(=O)CCC(=O)Nc1nccs1)c1ccc(C)cc1 (configuration not stated),1.09%,
OC(COc1ccc(Br)cc1)CN1CCCC1 (configuration not stated),,inactive
Cc1cs/c(=N\N=C\c2ccc(O)cc2)n1Cc1ccco1,-14.2%,
Cc1ccc(S(=O)(=O)N2C[C@@H]3CCCC[C@@H]3[C@@H](C)[C@H]2c2cn(Cc3ccccc3)c3ccc(F)cc23)cc1,,6.51 µM (active)
Cc1cc(C)nc(N/N=C/c2c(CO)cnc(C)c2O)n1,0.526%,
O=c1[nH]cnc(O)c1C(c1ccc(F)cc1)c1c(O)nc[nH]c1=O,6.39%,
CCCN(CCC)C(=O)C1CCCN(c2ncnc3c2nc2n3CCCCC2)C1 (configuration not stated),,14.6 µM (active)
O=C(Nc1nnc(SCc2c(Cl)cccc2Cl)s1)c1cccc([N+](=O)[O-])c1,-2.24%,
O=S(=O)(NCCCc1ccccc1)c1ccc(Br)cc1,0.36%,
C[C@@H]1CN([C@@H](C)CO)C(=O)CCCn2cc(nn2)CO[C@H]1CN(C)S(=O)(=O)c1ccc(-n2cccn2)cc1,-1.95%,
Cc1ccc(NC(=O)c2cn3c4c(ccc(Cl)c4c2=O)OC(C)C3)cc1C (configuration not stated),-0.412%,

SMILES,"activity change, negative = growth inhibition",Potency
O=C(CCN1C(=O)c2ccccc2C1=O)C1=NN[C@@H]2C(=O)N(c3ccc(F)cc3)C(=O)[C@H]12,-3.2%,
CCOc1ccc(N(CC(=O)NCC2CCCO2)S(=O)(=O)c2ccc(C)cc2)cc1 (configuration not stated),-25.1%,
CC(=O)Nc1ccc(NC(=O)CCN2C(=O)C3CC=CCC3C2=O)cc1 (configuration not stated),-8.73%,
COc1ccc(C(=O)CSc2nnc(NC(=O)C3CC(=O)N(c4cccc(OC)c4)C3)s2)cc1 (configuration not stated),-23.9%,
Cc1ccc(S(=O)(=O)NCCC(=O)NCc2ccc(Cl)cc2)cc1C,-13.5%,
Nc1ccccc1Sc1cc(Cl)nnc1Cl,0.995%,
Cc1ccc(S(=O)(=O)N(CCCN(C)C)Cc2ccc3c(c2)OCO3)cc1,,16.4 µM (active)
N#C/C(=C(\O)C(F)(F)F)c1nnc2n1CCCCC2,-13.9%,
COc1cccc(-n2cc3c(c2-c2ccccc2)c(=O)n(C)c(=O)n3C)c1,,23.1 µM (active)
COc1ccc(OC)c(CN2C(=O)CCC2(C)c2nnnn2Cc2ccccc2)c1 (configuration not stated),-24.7%,
COc1ccccc1-c1nc(C#N)c(N2CCC(C(N)=O)CC2)o1,-18.9%,
COc1ccc(CC(NC(C)=O)C(=O)N2CCN(C(=O)Nc3cccc(Cl)c3)CC2)cc1OC (configuration not stated),-3%,
CC1(C(=O)NS(=O)(=O)c2cccc(F)c2)CCN1C(=O)Cc1cc(F)ccc1F (configuration not stated),-10.9%,
CS(=O)(=O)Nc1ccccc1N=C(c1ccccc1)c1ccccc1,6.15%,
COc1ccc(NC(=O)C(C)N2c3cccc4cccc(c34)S2(=O)=O)c(OC)c1 (configuration not stated),-28.9%,
Cc1ccc(S(=O)(=O)NCC(=O)NNC(=O)c2ccc(Br)cc2)cc1C,8.9%,
C=Cc1ccc(C(=O)N2CCCC(CCC(=O)N3CCN(c4ccccn4)CC3)C2)cc1 (configuration not stated),-17.8%,
COc1ccccc1CCNC(=O)c1cnccn1,-5.44%,
O=C(NCc1ccco1)/C(=C\c1cccc([N+](=O)[O-])c1)NC(=O)c1ccco1,0.91%,
COc1ccccc1C(=O)NC(=S)NC12CC3CC(CC(C3)C1)C2,-23%,
COc1ccc(/C=C2\SC(=S)N(CCC(=O)N3CCOCC3)C2=O)cc1OC,-2.91%,
Cc1ccc(C(=O)COC(=O)c2cccc(N3C(=O)c4c(C)nc5ccccc5c4C3=O)c2)cc1C,1.34%,

SMILES,"activity change, negative = growth inhibition",Potency
Cc1ccc(NC(=O)CN2CCc3ccccc3C2)cc1,-11.7%,
O=C(Nc1cccc(-c2nc3ccccc3[nH]2)c1)c1ccc(C(=O)Nc2cccc(-c3nc4ccccc4[nH]3)c2)cc1,,18.4 µM (active)
CCN(CC(=O)Nc1ccc(NC(C)=O)cc1)C(=O)C1CC(=O)N(Cc2ccc(C)cc2)C1 (configuration not stated),-13.7%,
CC(Sc1nnc(COc2ccccc2)n1-c1ccccc1)C(=O)O (configuration not stated),-7.31%,
O=C(Nc1ccc(Cl)cc1)c1cc2nc(C3CC3)cc(C(F)(F)F)n2n1,-14.9%,
Cc1ccc(S(=O)(=O)N2CCCC2CO)cc1 (configuration not stated),-0.712%,
N/C(=N\OC(=O)CC1CCCCC1)c1ccccc1,3.6%,
CCOc1ccc(CNCCSc2nnnn2C)cc1,4.21%,
Cc1cccc(C)c1NC1=NC(=S)N(c2ccc(N(C)C)cc2)C1(C)C,-23.1%,
Cc1csc(NC(=O)CSc2nc(=O)n(CCCN(C)C)c3c2CCC3)n1,4.71%,
CN(CC(=O)Nc1ccccc1F)S(=O)(=O)c1ccc2c(c1)c(=O)n(C)c(=O)n2C,-15.7%,
COc1cccc(NC(=O)N2CCCC2C(=O)NC2CCCCC2)c1 (configuration not stated),6%,
N#C/C(=C/c1ccc(Cl)cc1)NC(=O)c1ccccc1,-13.7%,
COc1cc(CNCc2cccs2)cc(Br)c1OC,-7.72%,
Cc1ccc2c(c1)C1CN(C)CCC1N2S(=O)(=O)c1cccc(F)c1 (configuration not stated),-24.4%,
COc1ccc(C(=O)NCCn2nc(C)cc2C)cc1OC1CCN(C(C)=O)CC1,-1.37%,
CC(C)Oc1ccc(CN2CCC2(C)C(=O)NCc2ccc(C(F)(F)F)cc2)cc1 (configuration not stated),,25.9 µM (active)
CN(C)C(=O)N1CCNCC1,-3.78%,
N#CC1(C#N)C(C(=O)C23CC4CC(CC(C4)C2)C3)C12CCOCC2 (configuration not stated),-6.84%,
O=C(Nc1ccccc1Cl)N1CCC(CN2CCCCC2)CC1,-22.8%,
Cc1cc(NS(=O)(=O)c2ccc(NC(=O)C(C)Oc3cccc(C)c3C)cc2)nc(C)n1 (configuration not stated),7.99%,
COc1cccc(/C=C(/CC(=O)Nc2ccc(N3CCOCC3)cc2)c2nc3ccccc3s2)c1,-5.64%,

SMILES,"activity change, negative = growth inhibition",Potency
O=C(c1cnccn1)N1CCN(S(=O)(=O)c2cccc(Cl)c2)CC1,-5.64%,
NC(=O)C1CCN(C(=O)COc2ccc3c4c(c(=O)oc3c2)CCC4)CC1,2.93%,
O=[N+]([O-])c1ccccc1OCCCCN1CCCCC1,-1.52%,
Cc1ccccc1Cn1c(=O)[nH]c2ccccc21,-15.8%,
COc1ccccc1-n1ccnc1SCC(=O)NC(C)(C)C,-8.23%,
O=C1Nc2ccc(Br)cc2/C1=N/N=C/C1=C(N2CCOCC2)C(=C\c2ccccc2)/CC1,,16.4 µM (active)
Cc1cc(-c2n[nH]c(=S)n2/N=C/C(Br)=C/c2ccccc2)n[nH]1,,1.64 µM (active)
Cc1ccccc1OCC(=O)NNC(=O)c1cc(S(=O)(=O)N(C)C)ccc1N1CCCC1,-16.2%,
Cc1cc[n+](-c2[nH]c(=O)sc2/C=N/NC(=O)c2ccccc2[O-])cc1C,5.4%,
COc1cc(/C=N/NC(=O)c2cc(-c3ccccc3C)nc3ccccc23)cc(OC)c1O,,5.8 µM (active)
O=C(COC(=O)CCc1ccc(S(=O)(=O)N2CCOCC2)cc1)Nc1cccc(Cl)c1,1.87%,
CCCC(C(=O)n1nc(C)cc1C)C(NS(=O)(=O)c1ccc(C)cc1)c1ccccc1 (configuration not stated),,16.4 µM (active)
Cc1ccc(-c2ccc(/C=N/NC(=O)CN3CCOCC3)o2)cc1[N+](=O)[O-],,23.1 µM (active)
O=c1c(-c2ccc(Cl)cc2)[n+]([O-])c2ccccc2n1OCc1nc2ccccc2[nH]1,17.6%,
O=C(NCc1ccccn1)c1c(O)c2c([nH]c1=O)CCCC2,-28.7%,
CCOc1ccc(-c2n[nH]c3c2C(c2ccccc2OC)N(c2ccc(Br)cc2)C3=O)cc1 (configuration not stated),,16.4 µM (active)
CSc1ncnc2c1ncn2CCCNCC1CCCCC1,-26.5%,
C[C@H]1Cn2cnc(C(=O)N[C@H](C)c3ccccc3)c2C(=O)N1,-2.86%,
O=C(COC(=O)c1cc(S(=O)(=O)N2CCCCC2)ccc1Cl)NCc1ccco1,7.52%,

# From PubChem BioAssay AID686979 (National Center for Advancing Translational Sciences (NCATS), 2013)
